This is a sample that favours compounds with a hit; in the whole collection about 11% have one here.
Bst PK mod – alters activity of Bacillus stearothermophilus pyruvate kinase | Potency, µM | AID 361 | 51,000 compounds, 1.2% hits | purified pyruvate kinase, luminescence ATP production; ribose 5-phosphate activator present at AC10; in the data active = potency below about 11 µM; inconclusive = mostly about 12 µM to 25 µM;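 the screen sought inhibitors and activators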
ALOX15 inhib – 15-hLO (ALOX15) enzyme inhibition; Potency, µM (highest dose often 57.1 µM), most hits filed as inhibitors; P16050; 74,000 compounds, 1.4% hits; purified 15hLO-1, xylenol orange hydroperoxide absorbance; note: nearly all actives have a fitted effect of over 55% in size
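Quantitative HTS in 25 mM Hepes pH 7.5 containing 0.01% Triton X-100: human 15hLO-1 at 40 nM, arachidonic acid at 50 uM, 6 min turnover. Product quantified via ferrous oxidation/xylenol orange, 573:405 nm absorbance ratio.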
HSD17B inh – blocks hydroxysteroid 17-beta dehydrogenase activity; recombinant HSD17B10, NADH fluorescence kinetic; 75,000 compounds, 7.6% hits; Potency, µM (titrated, usually from 57.1 µM), most hits filed as inhibitors; Q99714;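 note: the protocol describes HADH2 (HSD17B10) and not the HSD17B4 of the title; nearly all actives have a fitted effect of over 70% in size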
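His-tagged E. coli-expressed HADH2 at 20 nM in 100 mM Tris-HCl pH 9.0 with 0.01 % Tween-20, preincubated 15 min with compound at room temperature. Reaction with 1 mM NAD+ and 90 uM beta-hydroxybutyryl coenzyme A; NADH fluorescence (360/450 nm) read kinetically over 4 min, last minus first point.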
Luciferase inh – firefly luciferase inhibition | P08659 | 72,000 compounds, 2.2% hits | purified firefly luciferase, luminescence, 8 min | Potency, µM (highest dose often 57.1 µM), hits mostly inhibitors; note: nearly all actives have a fitted effect of over 40% in size
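Inhibition of light generation by firefly luciferase from ATP and luciferin was profiled with concentration-response curves per sample, ATP held at 10 uM within the enzyme's linear range. Plates were read by luminescence after an 8-minute ambient incubation.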
ERK AVP block – blocks ERK signaling stimulated by vasopressin | AID 995 | HEK293-V1b, vasopressin-stimulated pERK AlphaScreen | Potency, µM (top dose mostly 57.5 µM), most hits filed as inhibitors | 72,000 compounds, 0.99% hits; note: nearly all actives have a fitted effect of over 55% in size
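qHTS, compounds titrated on V1b-expressing HEK293 cells. Preincubation 30 min at 37C, vasopressin 25 nM for 5 min, lysis 10 min, bead incubation 5 hr at room temperature.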
HADH2 inhib – blocks human hydroxyacyl-CoA dehydrogenase type II; Q99714; recombinant HADH2, NADH fluorescence, beta-hydroxybutyryl-CoA; Potency, µM (titrated, usually from 57.1 µM), most hits filed as inhibitors; 73,000 compounds, 3.4% hits; AID 886; note: nearly all actives have a fitted effect of over 60% in size
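Buffer 100 mM Tris-HCl pH 9.0/0.01% Tween-20; HADH2 20 nM; NAD+ 1 mM; beta-hydroxybutyryl-CoA 90 uM (all final). 15 min cpd preincubation, RT.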
Each line names hits and unclear results; the compound was inactive in the other large screens. Unless noted, calls come from the whole dose curve; as a rule, active = well fitted curve in the direction sought with a large enough effect; inconclusive = small, poorly fitted or top-dose-only effect, or another doubt; inactive = no such curve, though single readings can be large; an effect the other way counts as inactive or inconclusive.

OC[C@@H](O)CNc1ncnc2ccccc12	none (no result: Bst PK mod)
CCc1cc(=O)oc2cc(OCC(=O)N3CCc4ccccc43)ccc12	HSD17B inh 25µM
COC(=O)[C@@H]1[C@@H]2C[C@H]3c4[nH]c5ccccc5c4CCN3C[C@@H]2CC[C@@H]1OS(=O)(=O)O	none (no result: Bst PK mod)
O=C(O)c1ccc(COc2ccc(CO)cc2Cl)cc1	none
Cc1cc(NC(=O)CSc2nc(-c3cccnc3)ccc2C#N)no1	none (no result: ALOX15 inhib, HSD17B inh, ERK AVP block, HADH2 inhib)
Cc1nc(N2CCOCC2)c2nc(-c3ccccc3)n(CCN(C)C)c2n1	ALOX15 inhib 12.6µM, HSD17B inh 25.1µM (no result: Bst PK mod, Luciferase inh)
Cc1noc(C)c1COC(=O)CCCc1nc2ccccc2s1	none
CCN(CC)CCNC(=O)c1ccc2c(=O)n(CCc3ccccc3)c(=O)[nH]c2c1	HSD17B inh 16µM
Cc1cccn2c(=O)c3cc(C(=O)NCc4ccco4)c(=N)n(CCc4ccccc4)c3nc12	HSD17B inh 25µM (no result: Bst PK mod)
CCN1CCN(C(=O)c2nn(-c3ccc(C)cc3)c(=O)c3c2c2ccccc2n3C)CC1	HADH2 inhib 31.6µM
CCOc1ccc(-c2nn3c(-c4ccc(OC)cc4)nnc3s2)cc1	none (no result: ALOX15 inhib, HSD17B inh, ERK AVP block, HADH2 inhib)
O=C1C2=C(Nc3cc([N+](=O)[O-])ccc3N2)O[C@@H]1c1c[nH]c2ccc(COc3ccccc3)cc12	none (no result: Bst PK mod)
Cc1c(N=C=O)cccc1N=C=O	none (no result: Bst PK mod, Luciferase inh)
O=C(N/N=C1/C[C@@H](O)[C@@H](O)[C@@H]2[C@@H]3C(=O)N(C4CCCCC4)C(=O)[C@H]3CC[C@H]12)OCc1ccccc1	none (no result: Bst PK mod)
CN(C)c1ccc(-c2nc(N(C)C)c3ccccc3n2)cc1	none (no result: Bst PK mod)
CCN(CC)CCN1C(=O)c2ccccc2NC1c1cccc(F)c1 (stereo not given)	HSD17B inh 32µM (no result: Bst PK mod)
C(=N\C(/N=C/c1ccco1)c1ccco1)/c1ccco1	HSD17B inh 31.6µM, ERK AVP block inconclusive, HADH2 inhib inconclusive
CN(C)S(=O)(=O)c1ccc2c(c1)/C(=C/c1cc3c([nH]1)CCCC3)C(=O)N2	ALOX15 inhib inconclusive, Luciferase inh 25µM, ERK AVP block inconclusive (no result: Bst PK mod)
Cc1ccc(C)c2[nH]c(=O)c(C(c3nnnn3C3CCCC3)N3CCOCC3)cc12 (stereo not given)	HSD17B inh 32µM, ERK AVP block inconclusive
CCOC(=O)C1=C(C)NC(C)=C(C(=O)OCC)C1c1cc2ccc(C)cc2[nH]c1=O	HSD17B inh 25µM
CCOC(=O)c1cc(C)[nH]c(=S)c1C#N	ALOX15 inhib 4µM, HSD17B inh inconclusive, HADH2 inhib 1.3µM
CCOc1ccc(-c2nnc(N)s2)cc1	HSD17B inh inconclusive, Luciferase inh 16µM, HADH2 inhib inconclusive (no result: Bst PK mod)
CC(C)CC(=O)Nc1cccc(-c2nc3ccccc3o2)c1	HSD17B inh inconclusive, ERK AVP block inconclusive
CCCCNC(=O)CS(=O)Cc1nc(-c2cccs2)oc1C (stereo not given)	HSD17B inh inconclusive (no result: Bst PK mod)
NC[C@H]1O[C@@H](n2cnc3c(=O)[nH]c(N)nc32)[C@@H](O)[C@@H]1O	none (no result: Bst PK mod)
N#Cc1c(F)cccc1N1CCOCC1	HSD17B inh 32µM
O=C(O)[C@@H]1[C@@H](C(=O)NCc2ccncc2)[C@@H]2C=C[C@@H]1O2	none (no result: Bst PK mod)
COc1ccc(OC)c(C2CC(=O)N3CN(c4cccc(Cl)c4C)CSC3=C2C#N)c1 (stereo not given)	ALOX15 inhib inconclusive, HSD17B inh 32µM, HADH2 inhib 1.3µM (no result: Bst PK mod)
CC(C)C[C@H](NC(=O)N1CCCCCC1)C(=O)N[C@H](Cc1cn(C)c2ccccc12)C(=O)N[C@H](Cc1ccccn1)C(=O)O	HADH2 inhib inconclusive (no result: Bst PK mod)
Cc1nc(NCc2ccccc2)c2nc(-c3ccccc3)n(CC(C)(C)CN(C)C)c2n1	ALOX15 inhib 4µM, HSD17B inh 32µM (no result: Bst PK mod, Luciferase inh)
O=c1c(-c2cccs2)nc2cnc(N3CCOCC3)nc2n1CCc1ccccc1	HSD17B inh inconclusive (no result: Bst PK mod)
Cc1cc2nc([C@H](C)C(=O)c3ccc(Cl)cc3)c(=O)[nH]c2cc1C	Luciferase inh inconclusive (no result: Bst PK mod)
CCN(CC)c1ccc(-c2nn3c(-c4cccnc4)nnc3s2)cc1	Bst PK mod 5.2 (no result: ALOX15 inhib, HSD17B inh, ERK AVP block, HADH2 inhib)
c1cncc(-c2nnc3sc(-c4ccco4)nn23)c1	none (no result: ALOX15 inhib, HSD17B inh, ERK AVP block, HADH2 inhib)

Assay outcomes (PubChem BioAssay)
